Data as given in the supplement of paper PMC11865577.
Where a name gives a salt, the structure may show the parent alone.

Key:
Experiment in all cases: normalised indicator fluorescence (fraction of RNA + indicator signal without compound); higher = less displacement of indicator (weaker competition)
Conditions in all cases: compound concentration: 5 uM, 30 min
[1] = test system: hsa-mir-191 loop
How it was run: (§1)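 Compounds, each at about 5 uM final from 0.25 μL of 1 mM DMSO stock, were tested in 96-well plates for displacement of TO-PRO-1 or TO-PRO-3 from RNA in 20 mM phosphate pH 7.0, 20 mM NaCl, 80 mM KCl. Fluorescence was recorded after 30 min on an Infinite 200 PRO (excitation 485 or 620 nm). Reported values are averages of two independent experiments, calculated as indicator fluorescence minus the buffer-plus-indicator blank, divided by the RNA-plus-indicator signal without compound.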

[2] = test system: hsa-mir-21 loop
How it was run: as §1

[3] = test system: hsa-mir-221 loop
How it was run: as §1

[4] = test system: hsa-mir-374a loop
How it was run: as §1

[5] = test system: hsa-mir-6850 loop
How it was run: as §1

[6] = indicator: TO-PRO-1 0.1 uM, RNA concentration: 0.1 uM
[7] = indicator: TO-PRO-3 0.5 uM, RNA concentration: 0.5 uM

Row | SMILES | normalised indicator fluorescence [1, 6] | normalised indicator fluorescence [1, 7] | normalised indicator fluorescence [2, 6] | normalised indicator fluorescence [2, 7] | normalised indicator fluorescence [3, 6] | normalised indicator fluorescence [3, 7] | normalised indicator fluorescence [4, 6] | normalised indicator fluorescence [4, 7] | normalised indicator fluorescence [5, 6] | normalised indicator fluorescence [5, 7]
1 | COc1ccc(C(=C2C(=O)Nc3ccccc32)c2ccc(OC)cc2)cc1 | 1 | 1.03 | 0.92 | 1.03 | 1.1 | 1.09 | 1.08 | 1.15 | 0.944 | 1.03
2 | Cc1cc(NC(=O)c2cccc(NC(=O)/C=C/CN(C)C)c2)ccc1Nc1nccc(-c2cccnc2)n1 | 1.03 | 1.05 | 0.972 | 1.01 | 1.04 | 1.02 | 1.08 | 1.05 | 1.06 | 0.942
3 | CC(C)=CCC[C@](C)(O[C@@H]1O[C@H](CO)[C@@H](O)[C@H](O)[C@H]1O)[C@H]1CC[C@]2(C)[C@@H]1[C@H](O)C[C@@H]1[C@@]3(C)CC[C@H](O)C(C)(C)[C@@H]3[C@@H](O[C@@H]3O[C@H](CO)[C@@H](O)[C@H](O)[C@H]3O[C@@H]3OC[C@@H](O)[C@H](O)[C@H]3O)C[C@]12C [Notoginsenoside R1] | 1.04 | 1.01 | 1 | 0.991 | 1.15 | 0.995 | 1.21 | 1.09 | 0.982 | 1.01
4 | O=C1C[C@@H](c2ccc(O)cc2)Oc2cc(O)cc(O)c21 [Naringenin] | 0.927 | 1.03 | 0.942 | 1.05 | 1.07 | 0.975 | 1.17 | 1.18 | 0.978 | 1.02
5 | C[C@@H]1O[C@@H](Oc2c(-c3cc(O)c(O)c(O)c3)oc3cc(O)cc(O)c3c2=O)[C@H](O)[C@H](O)[C@H]1O [Myricetrin] | 0.952 | 1.05 | 0.962 | 1.07 | 0.97 | 1.09 | 1.07 | 1.17 | 0.944 | 1.08
6 | NNC(=O)c1ccncc1 [Isoniazid] | 1.01 | 1.06 | 0.967 | 1.07 | 0.976 | 1.01 | 1.01 | 1.07 | 0.921 | 1.09
7 | O=CN1CC/C(=C/c2ccc3c(c2)OCO3)C1=O | 1.04 | 1.04 | 0.922 | 1.01 | 1.03 | 0.986 | 1.1 | 1.08 | 1 | 1.03
8 | CC(=O)O[C@H]1C[C@@]2(C)[C@@H](C[C@@H](O)[C@H]3[C@@]4(C)CC[C@@H](O)[C@@H](C)[C@@H]4CC[C@@]32C)/C1=C(\CCC=C(C)C)C(=O)O [Sodium fusidate] | 1.06 | 1.05 | 0.986 | 1.07 | 1.01 | 1.03 | 1.09 | 1.11 | 0.956 | 1.02
9 | Cc1oncc1C(=O)Nc1ccc(C(F)(F)F)cc1 [Leflunomide] | 0.986 | 0.97 | 0.91 | 1.03 | 1 | 1.11 | 1.11 | 1.36 | 0.838 | 1.01
10 | Nc1c(Br)cc(Br)cc1CN[C@H]1CC[C@H](O)CC1 [Ambroxol] | 0.949 | 1.04 | 0.88 | 1.17 | 1.04 | 1.02 | 1.16 | 1.12 | 0.965 | 1.06
11 | [I-].[K+] [Potassium iodide] | 1.06 | 1.08 | 1.11 | 1.03 | 1.08 | 1.03 | 1.21 | 1.05 | 1.07 | 1.07
12 | CN(NC(=O)CC(=O)NN(C)C(=S)c1ccccc1)C(=S)c1ccccc1 [Elesclomol] | 1.05 | 1.03 | 1.06 | 1.03 | 1.04 | 0.964 | 1.09 | 1.18 | 1.02 | 1.02
13 | O=C1CCc2ccccc2C1 [Beta-Tetralone] | 1.04 | 1.06 | 1.05 | 1.04 | 1.04 | 1.06 | 1.07 | 1.02 | 0.996 | 1.08
14 | CC(C)OC(=O)CCC/C=C\C[C@@H]1[C@@H](CC[C@@H](O)CCc2ccccc2)[C@H](O)C[C@@H]1O [Latanoprost] | 1.01 | 1.03 | 0.985 | 0.978 | 1.01 | 1.05 | 1.01 | 1.06 | 1.06 | 1.04
15 | C[C@H]1[C@H](C)CC[C@]2(C(=O)O)CC[C@]3(C)C(=CC[C@@H]4[C@@]5(C)C[C@@H](O)[C@H](O)[C@@](C)(CO)[C@@H]5CC[C@]43C)[C@H]12 [Asiatic acid] | 0.974 | 1.01 | 0.904 | 1.07 | 1.03 | 0.961 | 1.15 | 1.06 | 0.846 | 1.03
16 | Cn1cc(-c2ccc3c(c2)CCN3C(=O)Cc2cccc(C(F)(F)F)c2)c2c(N)ncnc21 | 1.04 | 1.1 | 1.06 | 1.07 | 1.08 | 1.03 | 1.23 | 1.18 | 0.993 | 1.18
17 | CN1CCN(c2nc(C3=C(c4c[nH]c5ccccc45)C(=O)NC3=O)c3ccccc3n2)CC1 [Sotrastaurin] | 0.995 | 1.01 | 1.13 | 1.04 | 1.03 | 0.999 | 1.19 | 1.3 | 0.954 | 0.996
18 | COc1nccnc1NS(=O)(=O)c1ccc(NC(=O)/C=C/c2ccc([N+](=O)[O-])s2)cc1 [Necrosulfonamide] | 1.12 | 1.02 | 0.985 | 1.08 | 1.01 | 1.08 | 1.05 | 1.18 | 0.886 | 1
19 | CCCC(C(=O)OCCN(CC)CC)(c1ccccc1)c1ccccc1 [Proadifen hydrochloride] | 1.01 | 1.04 | 0.923 | 1 | 1.08 | 1.05 | 1.16 | 1.17 | 0.941 | 1.02

Row | SMILES | normalised indicator fluorescence [1, 6] | normalised indicator fluorescence [1, 7] | normalised indicator fluorescence [2, 6] | normalised indicator fluorescence [2, 7] | normalised indicator fluorescence [3, 6] | normalised indicator fluorescence [3, 7] | normalised indicator fluorescence [4, 6] | normalised indicator fluorescence [4, 7] | normalised indicator fluorescence [5, 6] | normalised indicator fluorescence [5, 7]
20 | O=c1c(O)c(-c2cc(O)c(O)c(O)c2)oc2cc(O)cc(O)c12 [Myricetin] | 0.403 | 0.684 | 0.387 | 0.742 | 0.505 | 0.659 | 0.543 | 0.424 | 0.604 | 0.969
21 | C1CCN2C[C@@H]3C[C@@H](CN4CCCC[C@@H]34)[C@H]2C1 [(-)-Sparteine sulfate pentahydrate] | 0.913 | 1.02 | 0.863 | 1.2 | 1.09 | 1.06 | 1.14 | 1.14 | 0.921 | 1.05
22 | O=c1cc(-c2ccc(O)cc2)oc2cc(O)cc(O)c12 [Apigenin] | 1.03 | 1.05 | 0.934 | 1 | 1.04 | 1.03 | 1.05 | 1.22 | 0.954 | 1.06
23 | CC(=O)O[C@H]1C[C@@]2(C)[C@@H](C[C@@H](O)[C@H]3[C@@]4(C)CC[C@@H](O)[C@@H](C)[C@@H]4CC[C@@]32C)/C1=C(\CCC=C(C)C)C(=O)O [Fusidine] | 0.992 | 1.01 | 0.976 | 1.08 | 1.04 | 1.02 | 1.15 | 1.21 | 1.06 | 1.06
24 | CC1=NN(c2ccccc2)C(=O)C1 [Edaravone] | 1.06 | 1.11 | 1.07 | 1.04 | 1.05 | 1.04 | 1.06 | 1.12 | 1.05 | 1.05
25 | CNc1ccc([N+](=O)[O-])c(Nc2ccc3[nH]ncc3c2)n1 | 0.903 | 0.996 | 0.899 | 1.02 | 0.959 | 1.15 | 1.1 | 1.35 | 0.93 | 0.929
26 | O=C(/C=C/C=C/c1ccc2c(c1)OCO2)N1CCCCC1 [Piperine] | 1.02 | 1.01 | 0.903 | 1.05 | 0.997 | 0.908 | 1.16 | 1.16 | 1.13 | 1.04
27 | NC(=O)N/N=C/c1ccc([N+](=O)[O-])o1 [Furacilin] | 1.06 | 1.02 | 0.909 | 1.06 | 1.14 | 1.03 | 1.15 | 1.16 | 0.927 | 1.04
28 | Cc1c(C)c2c(c(C)c1O)CC[C@@](C)(CCC[C@H](C)CCC[C@H](C)CCCC(C)C)O2 [Vitamin E] | 1.08 | 1.06 | 0.956 | 1.01 | 1.02 | 1.07 | 1.05 | 1.06 | 0.907 | 1.03
29 | C[C@@H]1O[C@@H](O[C@@H]2[C@@H](O)[C@H](OCCc3ccc(O)c(O)c3)O[C@H](CO)[C@H]2OC(=O)/C=C/c2ccc(O)c(O)c2)[C@H](O)[C@H](O)[C@H]1O [Verbascoside] | 1.1 | 1.02 | 1.13 | 1.01 | 1.07 | 0.949 | 1.46 | 1.14 | 1.02 | 1.02
30 | CC(=O)Oc1c(C)c(C)c2c(c1C)CCC(C)(CCC[C@H](C)CCC[C@H](C)CCCC(C)C)O2 (stereo not given in full) [Vitamin E Acetate] | 1.01 | 1.05 | 0.923 | 1.04 | 1.1 | 1.05 | 1.01 | 1.02 | 0.957 | 1.02
31 | Cc1cc(C(C)(C)C)c(O)c(C(C)(C)C)c1 | 1.01 | 1.04 | 1.04 | 1 | 1.05 | 1.12 | 1.11 | 1.19 | 0.924 | 1.06
32 | C[C@H](CCC(=O)NCCS(=O)(=O)O)[C@H]1CC[C@H]2[C@@H]3[C@@H](O)C[C@@H]4C[C@H](O)CC[C@]4(C)[C@H]3CC[C@]12C [Tauroursodeoxycholic Acid] | 1.03 | 1.01 | 0.892 | 1.01 | 1.02 | 1.05 | 1.06 | 1.13 | 0.975 | 1.02
33 | COc1ccc(-c2nc(-c3cc(C(F)(F)F)cc(C(F)(F)F)c3)n(Cc3ccc(C(N)=O)cc3)c2-c2ccc(OC)cc2)cc1 [Apoptozole] | 0.992 | 1.01 | 1.01 | 1.03 | 1.05 | 1.21 | 1.06 | 1.36 | 0.966 | 0.976
34 | N=C(NCCCCCCNC(=N)NC(=N)Nc1ccc(Cl)cc1)NC(=N)Nc1ccc(Cl)cc1 [Chlorhexidine] | 0.988 | 1.04 | 1.05 | 1 | 0.96 | 0.994 | 1.05 | 1.05 | 0.83 | 1.07
35 | O=c1c(O)c(-c2ccccc2)oc2cc(O)cc(O)c12 [Galangin] | 1.05 | 1.08 | 1 | 1.04 | 1.03 | 1.22 | 1.11 | 1.3 | 0.971 | 1.07
36 | CCNC(=O)c1noc(-c2cc(C(C)C)c(O)cc2O)c1-c1ccc(CN2CCOCC2)cc1 [Luminespib] | 1.08 | 1.05 | 1.03 | 1.02 | 1.06 | 1.05 | 1.04 | 1.15 | 1.01 | 1.06
37 | Oc1cc(O)c2c(c1)O[C@H](c1ccc(O)c(O)c1)[C@@H](O)C2 [(+)-Catechin Hydrate] | 0.971 | 1.07 | 0.941 | 1.02 | 1.02 | 1.13 | 1.15 | 1.22 | 0.975 | 1.09
38 | O=c1ccc2ccc(O)c(O)c2o1 [Daphnetin] | 1.01 | 0.873 | 1.09 | 0.941 | 0.91 | 0.965 | 1.09 | 1.03 | 1.19 | 0.881
